The full data set covers some 7,900 targets. This sample favours those with a hit. About 0.6% of all pairs of compound and target were hits. A number with no mark means an inactive call.

UniProt P13010, sequence (P13010 whole entry, looked up): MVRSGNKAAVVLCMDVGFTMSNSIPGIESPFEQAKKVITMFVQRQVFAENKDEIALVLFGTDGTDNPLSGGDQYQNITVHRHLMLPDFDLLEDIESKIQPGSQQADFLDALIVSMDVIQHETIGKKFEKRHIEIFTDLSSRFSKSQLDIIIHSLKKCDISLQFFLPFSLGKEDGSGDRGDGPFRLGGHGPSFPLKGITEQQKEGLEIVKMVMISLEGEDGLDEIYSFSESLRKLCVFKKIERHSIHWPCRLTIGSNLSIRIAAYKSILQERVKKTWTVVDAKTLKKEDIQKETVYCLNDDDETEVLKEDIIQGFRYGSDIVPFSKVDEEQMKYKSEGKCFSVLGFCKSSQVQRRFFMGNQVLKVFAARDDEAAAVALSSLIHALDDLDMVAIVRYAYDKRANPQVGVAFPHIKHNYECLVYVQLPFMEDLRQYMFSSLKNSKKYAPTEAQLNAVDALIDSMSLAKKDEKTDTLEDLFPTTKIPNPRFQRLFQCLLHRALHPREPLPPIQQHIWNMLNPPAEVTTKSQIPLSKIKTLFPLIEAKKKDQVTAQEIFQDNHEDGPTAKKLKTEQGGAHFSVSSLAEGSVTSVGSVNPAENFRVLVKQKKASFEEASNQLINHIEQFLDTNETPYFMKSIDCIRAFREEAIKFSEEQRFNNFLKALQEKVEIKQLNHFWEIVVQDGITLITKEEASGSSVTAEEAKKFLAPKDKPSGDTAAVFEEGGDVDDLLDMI
UniProt Q9P253, sequence (Q9P253 whole entry, looked up): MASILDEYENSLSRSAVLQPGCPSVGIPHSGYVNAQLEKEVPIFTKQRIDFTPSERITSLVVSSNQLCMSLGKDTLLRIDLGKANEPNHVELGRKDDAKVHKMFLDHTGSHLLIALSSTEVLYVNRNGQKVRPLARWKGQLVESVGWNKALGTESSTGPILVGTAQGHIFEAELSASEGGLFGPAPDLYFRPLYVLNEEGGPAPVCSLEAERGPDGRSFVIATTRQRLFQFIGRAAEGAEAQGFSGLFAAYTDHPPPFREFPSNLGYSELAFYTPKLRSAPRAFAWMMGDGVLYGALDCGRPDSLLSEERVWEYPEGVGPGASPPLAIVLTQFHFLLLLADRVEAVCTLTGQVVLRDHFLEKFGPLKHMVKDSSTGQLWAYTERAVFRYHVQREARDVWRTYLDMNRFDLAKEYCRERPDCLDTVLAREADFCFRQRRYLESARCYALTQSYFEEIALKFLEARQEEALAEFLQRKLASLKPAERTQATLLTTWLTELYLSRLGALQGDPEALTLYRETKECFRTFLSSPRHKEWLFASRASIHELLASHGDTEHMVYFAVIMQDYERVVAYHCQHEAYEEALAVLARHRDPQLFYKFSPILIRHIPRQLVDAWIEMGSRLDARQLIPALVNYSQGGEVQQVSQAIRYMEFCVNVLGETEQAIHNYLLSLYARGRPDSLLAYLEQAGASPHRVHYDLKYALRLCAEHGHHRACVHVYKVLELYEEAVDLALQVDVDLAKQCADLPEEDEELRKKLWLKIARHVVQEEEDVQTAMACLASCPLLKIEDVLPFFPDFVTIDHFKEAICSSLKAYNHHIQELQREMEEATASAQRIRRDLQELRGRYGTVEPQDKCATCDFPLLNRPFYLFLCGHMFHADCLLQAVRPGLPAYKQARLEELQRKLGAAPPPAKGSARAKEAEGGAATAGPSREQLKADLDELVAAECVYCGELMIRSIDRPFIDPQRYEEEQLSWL
UniProt Q96JG6, sequence (Q96JG6 whole entry, looked up): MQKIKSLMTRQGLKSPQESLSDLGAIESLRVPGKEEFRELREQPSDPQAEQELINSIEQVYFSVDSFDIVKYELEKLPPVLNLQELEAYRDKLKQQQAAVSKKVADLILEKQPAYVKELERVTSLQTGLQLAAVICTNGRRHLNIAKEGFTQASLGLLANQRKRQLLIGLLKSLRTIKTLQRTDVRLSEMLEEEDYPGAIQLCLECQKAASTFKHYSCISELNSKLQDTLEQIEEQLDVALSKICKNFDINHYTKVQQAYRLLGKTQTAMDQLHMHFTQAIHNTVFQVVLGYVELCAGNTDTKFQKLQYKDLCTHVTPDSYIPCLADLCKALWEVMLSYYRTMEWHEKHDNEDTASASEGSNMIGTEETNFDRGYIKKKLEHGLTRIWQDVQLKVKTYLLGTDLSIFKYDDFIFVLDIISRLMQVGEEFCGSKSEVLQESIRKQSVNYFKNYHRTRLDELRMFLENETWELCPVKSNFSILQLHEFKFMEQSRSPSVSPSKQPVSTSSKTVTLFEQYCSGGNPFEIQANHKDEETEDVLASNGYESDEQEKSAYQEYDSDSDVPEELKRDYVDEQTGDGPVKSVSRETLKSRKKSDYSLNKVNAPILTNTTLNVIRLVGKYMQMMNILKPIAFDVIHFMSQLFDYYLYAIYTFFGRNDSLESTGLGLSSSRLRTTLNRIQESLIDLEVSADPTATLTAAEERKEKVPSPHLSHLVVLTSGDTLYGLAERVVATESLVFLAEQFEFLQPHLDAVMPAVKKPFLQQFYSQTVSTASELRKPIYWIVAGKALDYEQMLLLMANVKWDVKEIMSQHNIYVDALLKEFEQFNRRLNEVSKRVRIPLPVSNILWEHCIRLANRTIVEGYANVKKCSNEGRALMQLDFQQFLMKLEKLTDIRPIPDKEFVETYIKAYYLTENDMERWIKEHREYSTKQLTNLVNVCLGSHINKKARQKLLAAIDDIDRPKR
UniProt Q9Y5K5, sequence (Q9Y5K5 whole entry, looked up): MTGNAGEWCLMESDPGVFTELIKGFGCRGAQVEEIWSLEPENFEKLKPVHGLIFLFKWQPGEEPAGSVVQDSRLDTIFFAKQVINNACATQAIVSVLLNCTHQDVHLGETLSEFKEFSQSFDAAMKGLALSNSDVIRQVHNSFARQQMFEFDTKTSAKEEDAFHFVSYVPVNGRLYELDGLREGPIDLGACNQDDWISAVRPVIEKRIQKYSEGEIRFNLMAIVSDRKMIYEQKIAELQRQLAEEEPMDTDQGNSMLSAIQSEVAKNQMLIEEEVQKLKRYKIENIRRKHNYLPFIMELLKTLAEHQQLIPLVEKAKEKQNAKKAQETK
UniProt O60701, sequence (O60701 whole entry, looked up): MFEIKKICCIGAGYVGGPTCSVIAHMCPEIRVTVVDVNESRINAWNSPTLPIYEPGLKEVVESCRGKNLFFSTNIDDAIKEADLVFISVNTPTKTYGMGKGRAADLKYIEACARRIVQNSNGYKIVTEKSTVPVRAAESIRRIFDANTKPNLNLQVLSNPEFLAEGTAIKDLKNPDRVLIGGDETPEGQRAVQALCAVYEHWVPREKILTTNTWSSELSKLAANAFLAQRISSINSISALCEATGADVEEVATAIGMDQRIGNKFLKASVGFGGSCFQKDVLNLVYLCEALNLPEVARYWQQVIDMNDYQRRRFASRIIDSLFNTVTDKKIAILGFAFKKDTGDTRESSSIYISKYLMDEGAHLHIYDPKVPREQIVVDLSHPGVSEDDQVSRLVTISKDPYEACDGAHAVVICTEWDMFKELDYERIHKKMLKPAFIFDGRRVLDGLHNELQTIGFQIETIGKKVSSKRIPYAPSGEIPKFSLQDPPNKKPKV
UniProt O43617, sequence (O43617 whole entry, looked up): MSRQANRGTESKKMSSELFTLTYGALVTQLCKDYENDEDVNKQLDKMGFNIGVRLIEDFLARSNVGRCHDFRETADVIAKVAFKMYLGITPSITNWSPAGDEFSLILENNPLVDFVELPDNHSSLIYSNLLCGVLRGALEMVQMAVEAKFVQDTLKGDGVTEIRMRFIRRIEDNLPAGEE
UniProt O95155, sequence (O95155 whole entry, looked up): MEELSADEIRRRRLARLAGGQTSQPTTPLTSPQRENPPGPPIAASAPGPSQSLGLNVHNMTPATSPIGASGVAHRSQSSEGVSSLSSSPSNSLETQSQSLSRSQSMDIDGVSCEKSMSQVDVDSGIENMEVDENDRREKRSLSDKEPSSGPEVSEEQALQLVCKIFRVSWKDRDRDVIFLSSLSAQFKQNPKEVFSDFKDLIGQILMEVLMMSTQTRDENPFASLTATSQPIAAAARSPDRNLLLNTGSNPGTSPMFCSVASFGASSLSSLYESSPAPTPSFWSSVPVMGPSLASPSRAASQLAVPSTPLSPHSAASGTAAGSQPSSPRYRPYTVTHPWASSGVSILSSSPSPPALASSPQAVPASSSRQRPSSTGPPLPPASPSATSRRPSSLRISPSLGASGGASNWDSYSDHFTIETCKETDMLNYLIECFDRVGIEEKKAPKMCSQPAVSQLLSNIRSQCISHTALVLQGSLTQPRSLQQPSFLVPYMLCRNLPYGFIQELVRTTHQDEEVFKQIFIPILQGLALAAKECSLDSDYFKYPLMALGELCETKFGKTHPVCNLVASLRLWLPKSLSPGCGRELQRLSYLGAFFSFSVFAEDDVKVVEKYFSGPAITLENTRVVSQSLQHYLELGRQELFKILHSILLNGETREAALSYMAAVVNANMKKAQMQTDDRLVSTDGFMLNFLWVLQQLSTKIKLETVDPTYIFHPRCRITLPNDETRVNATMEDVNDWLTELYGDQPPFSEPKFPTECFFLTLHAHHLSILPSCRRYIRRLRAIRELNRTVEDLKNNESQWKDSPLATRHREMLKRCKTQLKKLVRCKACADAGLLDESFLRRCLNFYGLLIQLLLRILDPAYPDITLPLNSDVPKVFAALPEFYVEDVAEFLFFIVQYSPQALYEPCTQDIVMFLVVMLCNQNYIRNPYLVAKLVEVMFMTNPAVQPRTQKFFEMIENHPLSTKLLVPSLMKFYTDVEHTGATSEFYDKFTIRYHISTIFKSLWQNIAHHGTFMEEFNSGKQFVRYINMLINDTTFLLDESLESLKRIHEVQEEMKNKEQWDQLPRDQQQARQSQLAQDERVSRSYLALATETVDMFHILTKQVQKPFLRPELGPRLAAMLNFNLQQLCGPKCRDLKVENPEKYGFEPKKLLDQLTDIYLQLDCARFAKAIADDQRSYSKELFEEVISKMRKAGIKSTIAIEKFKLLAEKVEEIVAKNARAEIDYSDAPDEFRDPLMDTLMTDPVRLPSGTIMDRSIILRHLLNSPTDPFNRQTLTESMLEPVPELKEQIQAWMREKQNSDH

Compound in this experiment: Cc1cc(Nc2cc(N3CCN(C)CC3)nc(Sc3ccc(NC(=O)C4CC4)cc3)n2)n[nH]1 [tozasertib]
The experiment can be described thus: log2 fold change, soluble protein after heating vs DMSO (PISA); higher = thermal stabilisation; K562 cells, 10 uM, 30 min; active = over 0.2 and 3.5 SD of the protein, either way, in both replicates (recomputed). An outline of the steps:
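K562 cells at 2×10^6 cells/mL were treated with 10 μM compound for 30 min. Aliquots were heated for 3 min across 48°C-58°C, pooled, and extracted in PBS with 0.5% NP-40 at 4°C; soluble protein was the supernatant after 21,000xg for 90 min. Soluble protein was quantified by TMTpro 16plex LC-MS/MS with channel sums equalised, and reported as log2 fold change in thermal stability against DMSO controls, with values from duplicates.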
Consider VPS18 (UniProt Q9P253), for which the log2 fold change was 0.009.
As to TRAPPC11 (UniProt Q7Z392), the log2 fold change was 0.021.
VDAC1 (UniProt P21796): the log2 fold change is 0.
Turning to TNPO1 (UniProt Q92973), the log2 fold change was 0.052.
For the target UGDH (UniProt O60701), the log2 fold change was 0.046.
As for UCHL5 (UniProt Q9Y5K5), the figure is 0.036.
Consider TP53BP1 isoform 2 (UniProt Q12888), for which the log2 fold change is 0.205.
Consider VRK1 (UniProt Q99986), for which the log2 fold change was -0.096.
As for WEE1 (UniProt P30291), the figure is -0.5; as for VTI1A (UniProt Q96AJ9), 0.038; as for WASHC2A (UniProt Q641Q2), 0.062.
With TMEM9 (UniProt Q9P0T7), the log2 fold change is -0.049.
Next, VPS33A (UniProt Q96AX1): 0.036; TMEM70 (UniProt Q9BUB7): -0.016; XRCC5 (UniProt P13010): 0.177.
With TRAPPC3 (UniProt O43617), the log2 fold change was 0.028.
Consider TNPO3 (UniProt Q9Y5L0), for which the log2 fold change was 0.087.
For the target TPM2 (UniProt P07951), the log2 fold change is 0.
For UBE4B isoform 4 (UniProt O95155), the log2 fold change was 0.035.
On to USP14 (UniProt P54578), for which the log2 fold change is -0.002.
On to VPS50 (UniProt Q96JG6), for which the log2 fold change was 0.01.
TMEM87B (UniProt Q96K49): the log2 fold change was 0.07.
Take TMEM263 (UniProt Q8WUH6): the log2 fold change was -0.019.
For the target TYW1 (UniProt Q9NV66), the log2 fold change was 0.037.

These data come from the supplement of paper PMC10849652.
